Source: PubChem BioAssay
Hits are enriched below; roughly 17% of the tested compounds scored in any of these assays.
ClpP mod = qHTS Assay for Activators of ClpP; AID 651965, 2013; ATP-dependent Clp protease proteolytic subunit (Bacillus subtilis (strain 168)), P80244; purified B. subtilis ClpP, FRET peptide cleavage, 20 min; Potency, µM (doses to about 57.5 µM), for the others: at the top dose activity change, negative = active; hit rate 1.9% among 340,000; active = well fitted falling curve with a large enough effect; inconclusive = small, poorly fitted or top-dose-only effect; inactive = no such curve, though single readings can be large or run the other way; also: the source files actives as falling curves though it sought activators and does not explain the sign; nearly all actives have a fitted effect of over 65% in size
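ClpP 10 microg/mL final, pH 8 Tris/KCl buffer with BSA, glycerol, Tween-20; compound pinned in; FRET-FV substrate; RT 20 min; Ex320/Em430; ΔFRET vs ADEP 5.8 microM, DMSO, no enzyme.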
TDP1 cell CPT = qHTS for Inhibitors of human tyrosyl-DNA phosphodiesterase 1 (TDP1): qHTS in cells in presence of CPT; Potency, µM (highest dose often 46.2 µM), without a hit: at the top dose activity change, negative = growth inhibition, hits mostly inhibitors; hit rate 12% among 420,000; chicken DT40 Tdp1-/-;hTDP1 cells + 20 nM CPT, ATP luminescence, 48 h; also: % is scaled to controls: 0 for no effect and ±100 for the full control effect; nearly all actives have a fitted effect of over 55% in size
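Chicken DT40 Tdp1-/- cells complemented with human TDP1, 400 cells/well, exposed to compounds plus 20 nM camptothecin for at least 48 h at 37 C; viability read as ATP content by CellTiter-Glo luminescence.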
TDP1 block = qHTS Assay for Inhibitors of Tyrosyl-DNA Phosphodiesterase (TDP1) | recombinant TDP1, AlphaScreen DNA substrate cleavage | Potency, µM (top dose mostly 130 µM), without a hit: at the top dose activity change, negative = inhibition, most hits filed as inhibitors | hit rate 0.28% among 350,000; also: % is scaled to controls: 0 for no effect and ±100 for the full control effect; nearly all actives have a fitted effect of over 40% in size
Target sequence (Q9NUW8 whole entry, looked up): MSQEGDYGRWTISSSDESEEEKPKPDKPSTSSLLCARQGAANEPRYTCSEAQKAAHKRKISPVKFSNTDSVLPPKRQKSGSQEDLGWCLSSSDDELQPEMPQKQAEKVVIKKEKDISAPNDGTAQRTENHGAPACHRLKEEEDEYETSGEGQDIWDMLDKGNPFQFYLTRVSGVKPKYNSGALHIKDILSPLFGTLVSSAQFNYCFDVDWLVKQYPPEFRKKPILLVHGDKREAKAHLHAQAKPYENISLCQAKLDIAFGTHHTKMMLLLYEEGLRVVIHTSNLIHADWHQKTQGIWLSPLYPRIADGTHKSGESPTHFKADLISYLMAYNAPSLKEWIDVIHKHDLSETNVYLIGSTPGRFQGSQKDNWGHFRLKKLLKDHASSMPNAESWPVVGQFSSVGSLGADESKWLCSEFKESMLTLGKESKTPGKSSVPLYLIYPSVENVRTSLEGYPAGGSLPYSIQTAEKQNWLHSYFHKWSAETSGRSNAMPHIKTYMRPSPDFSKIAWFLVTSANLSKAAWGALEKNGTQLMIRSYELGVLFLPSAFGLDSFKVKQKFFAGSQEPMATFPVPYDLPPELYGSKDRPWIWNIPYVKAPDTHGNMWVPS
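Steps: enzyme plus compound, 15 min RT; add biotin/phosphotyrosine-FITC oligonucleotide (15 nM final), react 5 min; add donor/acceptor beads (10 ug/ml final), 10 min; read AlphaScreen. Tdp1 at 1 nM final.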
TDP1 cell noCPT = qHTS for Inhibitors of human tyrosyl-DNA phosphodiesterase 1 (TDP1): qHTS in cells in absence of CPT | DT40 Tdp1-/- hTDP1 cells, no CPT, ATP luminescence, 48 h | Potency, µM (top dose mostly 46.2 µM), inactives show at the highest dose activity change, negative = growth inhibition, actives largely listed as inhibitors | hit rate 15% among 420,000 | AID 686978, 2013; also: % is scaled to controls: 0 for no effect and ±100 for the full control effect; nearly all actives have a fitted effect of over 55% in size
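Seeded 400 DT40-hTDP1 cells/well (vehicle DMSO, no 20 nM CPT); pinned compounds; ≥48 hr at 37 °C; CellTiter-Glo luminescence as viability measure.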
An asterisk follows results filed as active; ? = inconclusive; / = no result shown; [ ] = another dose, or the depositor's remark. Unless noted, calls follow the shape of the dose curve; as a rule, active = well fitted curve in the direction sought with a large enough effect; inconclusive = small, poorly fitted or top-dose-only effect, or another doubt; inactive = no such curve, though single readings can be large; an effect the other way counts as inactive or inconclusive. Potency is read from the fitted curve at half-maximal effect.

SMILES | ClpP mod | TDP1 cell CPT | TDP1 block | TDP1 cell noCPT
O=C1CC2OCC=C3CN4CC[C@@]56c7ccccc7N1C5C2C3CC46 (some centres not stated) | / | / | 9.0%[56.1 µM] | -11.9%
CN(C(=O)Oc1ccc(C(=O)c2ccc(Cl)cc2)cc1)c1ccccc1 | 0.8% | 23.1µM* | -4.6% | 16.4µM*
Cc1ccc(F)cc1NC(=O)c1ccc(Cn2nc(N3CCN(c4ccccc4)CC3)ccc2=O)o1 | -4.2% | ? | 7.9% | ?
COc1cccc([C@@]2(O)CCCCC2CN(C)C)c1 (some centres not stated) | / | / | 7.5% | /
CCCCCn1c(=O)c(C(=O)NC(C)c2ccccc2)c(O)c2ccccc21 (configuration not stated) | -1.5% | ? | / | 20.6µM*
CC(=O)OC1=CC[C@H]2[C@@H]3CC[C@H]4C[C@H](OC(C)=O)[C@@H](OC(C)=O)C[C@]4(C)[C@H]3CC[C@]12C | 1.2% | 14.6µM* | / | 11.6µM*
CCCCN1CC(COCc2ccccc2)Oc2cccc(Oc3ccc(C(C)C)cc3)c2S1(=O)=O (configuration not stated) | -2.7% | 10.3µM* | / | 5.17µM*
C[C@H]1COC(=O)[C@H](Cc2ccc(F)cc2)CC/C=C/C[C@@H](CC(=O)N(CCO)Cc2ccccc2)C(=O)N1 | 0.2% | 23.1µM* | 1.0% | 18.4µM*
NC(=O)c1cn(C2CCCCC2)c2ccccc2c1=O | -3.4% | ? | / | -8.5%
Clc1ccc(CSC(Cn2ccnc2)c2ccc(Cl)cc2Cl)cc1 (configuration not stated) | 0.7% | ? | 8.4% | 18.4µM*
COC(=O)C1=C(c2ccccc2OCc2ccccc2)C[C@@H]2CC[C@H]1N2C(=O)NCCOc1ccccc1Cl | -3.1% | ? | 1.0% | ?
CC(C)(C)c1ccc(OCC(=O)Nc2ccc(Cl)cc2C(=O)c2ccccc2)cc1 | -1.1% | ? | -6.6%[12.3 µM] | -78.2%
O=Cc1cn(Cc2ccc(Br)cc2)c2ccccc12 | 0.1% | -10.5% | / | -26.3%
CN1C2CCC1CC(OC(=O)c1cc(Cl)cc(Cl)c1)C2 (configuration not stated) | 1.0% | 14.6µM* | 9.0%[56.1 µM] | ?
COc1c(C)cc(C(=O)C2CCCN(Cc3cnc(C)s3)C2)cc1C (configuration not stated) | / | ? | / | 25.9µM*
CC1CCCN(CCCNC(=O)c2ccc3c(c2)N(Cc2cccc(Cl)c2)C(=O)c2ccccc2S3=O)C1 (configuration not stated) | -0.3% | ? | / | ?
COc1cc(Br)cc(CN2CCN(C)CC2)c1O | -0.7% | -0.5% | 1.0% | 0.7%
CCOP(=O)(OCC)C(NC(=O)c1cccc(C)c1)C(Cl)(Cl)Cl (configuration not stated) | 3.3% | 16.8% | 6.3% | -1.5%
Cc1ccccc1-n1c(-c2ccco2)nc2ccccc2c1=O | -2.3% | 11.6µM* | 2.4% | 9.2µM*
COC1C(O)C(OC2CC[C@]3(C=O)C4C(OC(C)=O)C[C@@]5(C)C(C6=CC(=O)OC6)CC[C@]5(O)C4CC[C@]3(O)C2)OC(C)C1OC(C)=O (some centres not stated) | / | 8.8% | 6.8%[56.1 µM] | 0.9%
Cn1c(=O)c2c(nc(-c3ccc(N(CCCl)CCCl)cc3)n2C)n(C)c1=O | -4.5% | 14.6µM* | / | 25.9µM*
COC(=O)C1=C(c2cccc(OCc3ccccc3)c2)C[C@@H]2CC[C@H]1N2C(=O)NCCOc1ccccc1 | -3.8% | ? | 0.3% | 20.6µM*
Cc1cccc(N(CC(=O)NCCSc2ccc(Cl)cc2)S(=O)(=O)c2ccccc2)c1C | -1.7% | ? | / | ?
CC(C)(Cl)Cl | / | / | 2.5% | /
COc1ccc(NC(=O)C(=O)NNC(=O)C(C)Oc2ccc(Cl)cc2Cl)cc1 (configuration not stated) | / | 10.6% | 7.7% | ?
SMILES | ClpP mod | TDP1 cell CPT | TDP1 block | TDP1 cell noCPT
CCCCn1c(=O)c(C(=O)Nc2ccccc2)c(O)c2ccccc21 | / | 3.66µM* | 6.0% | 4.11µM*
Cc1ccc(-c2nc3ccccc3c(=O)n2-c2ccccn2)cc1 | 1.4% | ? | 5.4% | ?
CCOP(=O)(/C=C(\Cl)c1ccccc1)C(O)c1ccc(F)cc1 (configuration not stated) | 2.5% | ? | / | 16.4µM*
CCC(c1nnnn1-c1ccc2c(c1)OCCO2)N1CCC2(CC1)C(=O)NCN2c1ccccc1 (configuration not stated) | -1.4% | 18.4µM* | / | 18.4µM*
CCOC(=O)C1CCN(/C=C2/C(=O)NC(=O)N(Cc3ccco3)C2=O)CC1 | -0.9% | -12.0% | 39.8µM* | -22.0%
CCc1ccc(-c2nc(CN3CCCC(C(=O)NCc4ccc(C)cc4)C3)c(C)o2)cc1 (configuration not stated) | 0.5% | 8.2µM* | 2.3% | 5.8µM*
Cc1ccc(-n2sc3ccccc3c2=O)cc1 | 1.1% | 2.91µM* | 6.5% | 3.26µM*
COc1ccccc1CN1CCCC(C(=O)c2ccccc2OC)C1 (configuration not stated) | / | 8.2µM* | 1.9% | ?
NC(=O)c1cn(C2OC(CO)C(O)C2O)c2ncnc(N)c12 (configuration not stated) | 1.2% | 0.0082µM* | 0.0% | 0.0164µM*
COCCO[C@H]1CC[C@@]2(C)C(=CCC3C2CC[C@@]2(C)C3CC[C@]2(C)O)C1 (some centres not stated) | 1.7% | ? | 0.9% | 11.6µM*
C[C@H]1CCCC=CC2C[C@H](O)C[C@@H]2[C@H](O)/C=C\C(=O)O1 (some centres not stated) | / | / | -4.0%[56.1 µM] | /
CC(C)C(Br)C(=O)NC(N)=O (configuration not stated) | / | 12.0% | -6.4% | 2.0%
NCCc1cccc(O)c1 | / | -7.9% | 6.1% | -11.8%
C/C=C1/CN2CC[C@]34C(=C(C=O)[C@H]1C[C@@H]23)Nc1ccccc14 | / | -13.9% | 16.7% | ?
CCOc1ccccc1-n1c(O)c(C=NCCCN(CC)CC)c(=O)[nH]c1=O | 31.6µM* | 16.9% | -2.1% | 10.5%
CC(=NCCO)c1c(O)n(C)c(=O)n(C)c1=O | 0.6% | -7.8% | 2.0% | -0.8%
CC(C)(C)OC(=O)N(CCc1ccccc1)Cc1ccc(OCc2cccc(NC(=O)c3ccccc3)c2)cc1 | ? | ? | / | 20.6µM*
CN1C2CCC1CC(OC(c1ccccc1)c1ccc(Cl)cc1)C2 (configuration not stated) | / | 2.99µM* | 13.2%[56.1 µM] | 4.73µM*
COc1cc2c(cc1O)C[C@H]1c3c(cc(OC)c(O)c3-2)CCN1C | / | ? | -10.7% | ?
CC(Oc1ccc(Cl)cc1Cl)C(=O)Nc1ccc(S(=O)(=O)Nc2cnc3ccccc3n2)cc1 (configuration not stated) | 15.8µM* | ? | 6.6% | 25.9µM*
